What all share (settings): modulator concentration 10 µM
For assay [1], the system named is RAW-Dual (murine macrophage reporter line). The assay is described as follows: NF-kB reporter (SEAP) activity fold change vs agonist alone; higher = enhanced NF-kB activity. The gist of the method:
(§1)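 In 384-well plates holding 50 000 RAW-Dual murine macrophage reporter cells per well, compound at 10 μM final was pre-incubated for 1 hour at 37 °C, after which a PRR agonist was added overnight. Supernatant SEAP read with QUANTI-Blue at 620 nm absorbance reported NF-κB, and Lucia luciferase read with QUANTI-Luc luminescence reported IRF. Fold change values come from dividing each reporter signal by the mean of agonist-only control wells on the same plate, averaged over replicate plates with propagated errors.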

For assay [2] the test system is unchanged. Briefly: IRF reporter (Lucia luciferase) activity fold change vs agonist alone; higher = enhanced IRF activity. In short, it runs like this: as §1
The test system is the same in assay [3]. The assay is described as follows: viability score (confluency relative to resting cells, overnight) (fraction); higher = more viable, active = viable (0.7 or more). In short, it runs like this: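 Two confluency masks, generated with IncuCyte software over all imaged wells, were applied to IncuCyte images of RAW-Dual macrophages. The cells, in 384-well plates, had been exposed overnight to 10 μM final compound. The viability score is confluency as a fraction of resting cells, and a compound met the cutoff only with both masks above 70% of resting cells.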

Where [4] appears, read: agonist: CpG ODN 1826 0.5 ug/mL.

± gives the standard deviation.

As to `CCOc1ccc2oc(-c3ccccc3)c(C(=O)N3CCN(C)CC3)c2c1`, the figures for the NF-kB reporter in assay [1] (setting [4]), in assay [1] (agonist: LPS 0.1 ug/mL) and in assay [1] (agonist: MPLA […]) were 1.03 ± 0.052, 1.09 ± 0.087 and 1.03 ± 0.05, respectively. The IRF reporter in assay [2] (agonist: 3'3'-cGAMP 10 ug/mL) was 1.05 ± 0.053; in assay [2] (agonist: LPS 0.1 ug/mL), 1.15 ± 0.13; in assay [2] (agonist: MPLA […]), 1.26 ± 0.31. The viability score in assay [3] is 0.966 (active).

Take `COc1cccc2c1C(=O)c1c(O)c3c(c(O)c1C2=O)C[C@@](O)(C(=O)CO)C[C@@H]3O[C@H]1C[C@H](N)[C@H](O)[C@H](C)O1` [Prestw-438]: the values for the NF-kB reporter in assay [1] (setting [4]), in assay [1] (agonist: LPS 0.1 ug/mL) and in assay [1] (agonist: MPLA […]) were 0.123 ± 0.007, 0.0747 ± 0.019 and 0.112 ± 0.0071, respectively. Further, the IRF reporter in assay [2] (agonist: 3'3'-cGAMP 10 ug/mL) was 0.03 ± 0.0031; in assay [2] (agonist: LPS 0.1 ug/mL) it was 0.0425 ± 0.0034; in assay [2] (agonist: MPLA […]), 0.0335 ± 0.0064. The viability score in assay [3] is 0.114 (inactive).

`CCC(C)NS(=O)(=O)c1ccc([N+](=O)[O-])cc1` (stereo unspecified): the NF-kB reporter in assay [1] (setting [4]) was 1.13 ± 0.11; in assay [1] (agonist: LPS 0.1 ug/mL), 1.05 ± 0.075; in assay [1] (agonist: MPLA […]), 0.977 ± 0.034. In addition, the IRF reporter in assay [2] (agonist: 3'3'-cGAMP 10 ug/mL) was found to be 0.883 ± 0.05; in assay [2] (agonist: LPS 0.1 ug/mL), 1.13 ± 0.1; in assay [2] (agonist: MPLA […]) it was 1.18 ± 0.14. In assay [3], the viability score was 0.998 (active).

As for `O=C(OCCN1CCOCC1)c1ccc(O)cc1O`, the NF-kB reporter in assay [1] (setting [4]) stood at 1.21 ± 0.12; in assay [1] (agonist: LPS 0.1 ug/mL) it was 1.06 ± 0.1; in assay [1] (agonist: MPLA […]) it was 1.06 ± 0.056. In addition, the IRF reporter stood at 1.05 ± 0.14 in assay [2] (agonist: 3'3'-cGAMP 10 ug/mL), 0.972 ± 0.044 in assay [2] (agonist: LPS 0.1 ug/mL) and 0.856 ± 0.076 in assay [2] (agonist: MPLA […]). Besides, the viability score in assay [3] is 0.999 (active).

For the molecule `CC(=O)Oc1cc2c(s1)CCN(C(C(=O)C1CC1)c1ccccc1F)C2.Cl` (stereo unspecified), the results for the NF-kB reporter in assay [1] (setting [4]), in assay [1] (agonist: LPS 0.1 ug/mL) and in assay [1] (agonist: MPLA […]) were 0.767 ± 0.1, 0.727 ± 0.11 and 0.77 ± 0.043, respectively. For the same molecule, the IRF reporter in assay [2] (agonist: 3'3'-cGAMP 10 ug/mL) was 0.779 ± 0.073; in assay [2] (agonist: LPS 0.1 ug/mL) it was 1.01 ± 0.088; in assay [2] (agonist: MPLA […]), 0.998 ± 0.12. The viability score in assay [3] was 0.983 (active).

For the molecule `COc1ccc2[nH]c(S(=O)Cc3ncc(C)c(OC)c3C)nc2c1` (stereo unspecified), the NF-kB reporter worked out at 1.22 ± 0.23 in assay [1] (setting [4]), 1.01 ± 0.26 in assay [1] (agonist: LPS 0.1 ug/mL) and 0.909 ± 0.065 in assay [1] (agonist: MPLA […]). Besides, the figures for the IRF reporter in assay [2] (agonist: 3'3'-cGAMP 10 ug/mL), in assay [2] (agonist: LPS 0.1 ug/mL) and in assay [2] (agonist: MPLA […]) were 0.83 ± 0.028, 1.11 ± 0.27 and 0.934 ± 0.074, respectively. Further, in assay [3], the viability score is 0.99 (active).

For the molecule `Cc1ccc(CNC(=O)C(=O)NC2CCCCC2)cc1`, the figures for the NF-kB reporter in assay [1] (setting [4]), in assay [1] (agonist: LPS 0.1 ug/mL) and in assay [1] (agonist: MPLA […]) were 1 ± 0.094, 0.956 ± 0.11 and 0.963 ± 0.091, respectively. The IRF reporter in assay [2] (agonist: 3'3'-cGAMP 10 ug/mL) is 0.97 ± 0.025; in assay [2] (agonist: LPS 0.1 ug/mL), 1.46 ± 0.2; in assay [2] (agonist: MPLA […]) it was 1.11 ± 0.21. Moreover, the viability score in assay [3] is 1.01 (active).

For `O=C(CSC1CCCCC1)Nc1ccc(Br)cc1`, the NF-kB reporter in assay [1] (setting [4]) was determined as 1 ± 0.33; in assay [1] (agonist: LPS 0.1 ug/mL) it was 0.949 ± 0.07; in assay [1] (agonist: MPLA […]), 1.1 ± 0.07. Further, the IRF reporter stood at 0.671 ± 0.022 in assay [2] (agonist: 3'3'-cGAMP 10 ug/mL), 1.06 ± 0.12 in assay [2] (agonist: LPS 0.1 ug/mL) and 1.12 ± 0.14 in assay [2] (agonist: MPLA […]). Moreover, the viability score in assay [3] is 0.962 (active).

For the molecule `O=C(C(c1ccccc1)c1ccccc1)N1CCC(n2nccn2)CC1`, the NF-kB reporter in assay [1] (setting [4]) stood at 1 ± 0.054; in assay [1] (agonist: LPS 0.1 ug/mL), 1.09 ± 0.13; in assay [1] (agonist: MPLA […]), 0.904 ± 0.063. Moreover, the IRF reporter in assay [2] (agonist: 3'3'-cGAMP 10 ug/mL) came out at 0.989 ± 0.053; in assay [2] (agonist: LPS 0.1 ug/mL) it was 1.25 ± 0.078; in assay [2] (agonist: MPLA […]) it was 1.16 ± 0.12. Further, the viability score in assay [3] is 0.999 (active).

As to `CCOCC(=O)Nc1ccc(N2CCCCC2=O)c(C)c1`, the NF-kB reporter in assay [1] (setting [4]) came out at 0.884 ± 0.11; in assay [1] (agonist: LPS 0.1 ug/mL), 0.79 ± 0.11; in assay [1] (agonist: MPLA […]), 0.828 ± 0.16. The IRF reporter in assay [2] (agonist: 3'3'-cGAMP 10 ug/mL) worked out at 0.899 ± 0.12; in assay [2] (agonist: LPS 0.1 ug/mL) it was 1.06 ± 0.14; in assay [2] (agonist: MPLA […]) it was 1 ± 0.3. For the same molecule, in assay [3], the viability score is 0.93 (active).

As to `CCOC(=O)c1ccc(N)cc1.Cl`, the NF-kB reporter came to 0.872 ± 0.12 in assay [1] (setting [4]), 1.03 ± 0.12 in assay [1] (agonist: LPS 0.1 ug/mL) and 0.997 ± 0.056 in assay [1] (agonist: MPLA […]). Further, the values for the IRF reporter in assay [2] (agonist: 3'3'-cGAMP 10 ug/mL), in assay [2] (agonist: LPS 0.1 ug/mL) and in assay [2] (agonist: MPLA […]) were 0.819 ± 0.036, 1.25 ± 0.1 and 0.977 ± 0.13, respectively. Besides, in assay [3], the viability score is 0.996 (active).

As to `O=C1NC(=O)C(=Cc2ccc(F)cc2)S1`, the results for the NF-kB reporter in assay [1] (setting [4]), in assay [1] (agonist: LPS 0.1 ug/mL) and in assay [1] (agonist: MPLA […]) were 0.667 ± 0.052, 0.951 ± 0.062 and 0.91 ± 0.032, respectively. The IRF reporter in assay [2] (agonist: 3'3'-cGAMP 10 ug/mL) worked out at 0.773 ± 0.16; in assay [2] (agonist: LPS 0.1 ug/mL) it was 1.02 ± 0.089; in assay [2] (agonist: MPLA […]), 1.02 ± 0.16. The viability score in assay [3] was 0.988 (active).

As for `O=[N+]([O-])c1ccc(C=Nc2sc3c(c2-c2nc4ccccc4s2)CCCC3)cc1`, the NF-kB reporter came out at 0.94 ± 0.059 in assay [1] (setting [4]), 0.955 ± 0.059 in assay [1] (agonist: LPS 0.1 ug/mL) and 0.983 ± 0.057 in assay [1] (agonist: MPLA […]). In addition, the IRF reporter in assay [2] (agonist: 3'3'-cGAMP 10 ug/mL) was found to be 0.94 ± 0.04; in assay [2] (agonist: LPS 0.1 ug/mL), 1.2 ± 0.12; in assay [2] (agonist: MPLA […]) it was 0.93 ± 0.089. The viability score in assay [3] was 1 (active).

The values are drawn from the supplement of paper PMC10646978.
